In the antibiotic and cytotoxicity screens of Wong et al. (2023):
Screen size: about 39,000 compounds; about 1,500 (3.8%) were called active. This is one part of a sample in which actives are shown more often than they occur.

Each compound was assayed on HSkMC (human skeletal muscle cells) (assay: cytotoxicity call (relative viability < 0.9)). Details: 10 µM.
In the case of `C[C@H](CO)N1C[C@H](C)[C@@H](CN(C)C(=O)NC2CCCCC2)Oc2c(NC(=O)C3CC3)cccc2C1=O`, the cytotoxicity call is reported as “inactive”. With `CC(=O)Nc1ncc(CN2CCOCC2)s1` the cytotoxicity call was “inactive”. With `C[C@H](CO)N1C[C@H](C)[C@H](CN(C)Cc2ccncc2)OCCCC[C@H](C)Oc2ccc(NC(=O)NC3CCCCC3)cc2C1=O` the cytotoxicity call was “inactive”. For `CC(C)N1C[C@H](C)[C@@H](CN(C)Cc2ccc(Oc3ccccc3)cc2)Oc2c(NC(=O)C3CCN(C)CC3)cccc2C1=O`, the cytotoxicity call was “inactive”. For `C[C@@H]1CCCCO[C@H](CN(C)Cc2ccc(C(=O)O)cc2)[C@H](C)CN([C@H](C)CO)C(=O)c2cc(NC(=O)Nc3ccc(F)cc3)ccc2O1`, the cytotoxicity call was “inactive”. With `C[C@H](CO)N1C[C@H](C)[C@@H](CN(C)Cc2ccc(Oc3ccccc3)cc2)Oc2ccc(NC(=O)C3CCCCC3)cc2CC1=O` the cytotoxicity call was “inactive”. In the case of `O=C1NC[C@@H](c2ccccc2)OC(=O)[C@H](Cc2ccc(F)cc2)CCC=CC[C@@H]1CC(=O)N(CCO)Cc1ccccc1`, the cytotoxicity call is reported as “inactive”. For `C[C@@H]1CN([C@H](C)CO)C(=O)c2c(c3ccccc3n2C)-c2ccccc2CO[C@H]1CN(C)C(=O)Nc1cccc(Cl)c1Cl`, the cytotoxicity call was “inactive”. `O=C(C[C@@H]1C[C@@H]2c3cc(NC(=O)C4CCOCC4)ccc3O[C@@H]2[C@@H](CO)O1)NCc1ccc2c(c1)OCO2` was tested, and the cytotoxicity call was “inactive”. `O=C(CCCCCCC(=O)Nc1ccc([C@H]2C[C@H](c3ccccc3)O[C@H](c3ccc(Oc4ccccc4)cc3)O2)cc1)NO` was tested, and the cytotoxicity call was “active”. In the case of `C[C@H]1CN([C@@H](C)CO)C(=O)c2cccc(NC(=O)c3ccncc3)c2O[C@H]1CN(C)Cc1ccc(Oc2ccccc2)cc1`, the cytotoxicity call is reported as “inactive”. In the case of `O=C(Nc1ccc(-c2nc3ccc(NC(=O)c4ccccc4[N+](=O)[O-])cc3[nH]2)cc1)c1ccccc1[N+](=O)[O-]`, the cytotoxicity call is reported as “inactive”. In the case of `C[C@@H]1CCCCO[C@@H](CN(C)C(=O)Nc2cccc3ccccc23)[C@H](C)CN([C@@H](C)CO)C(=O)c2cc(NS(=O)(=O)c3ccc(Cl)cc3)ccc2O1`, the cytotoxicity call is reported as “inactive”. In the case of `Cc1noc(C)c1NC(=O)Nc1ccc2c(c1)C(=O)N([C@@H](C)CO)C[C@@H](C)[C@H](CN(C)C(=O)Nc1cccc3ccccc13)OCCCC[C@@H](C)O2`, the cytotoxicity call is reported as “active”. With `C[C@H](CO)N1C[C@H](C)[C@H](CN(C)C(=O)Cc2cccnc2)Oc2ncc(C#Cc3ccccc3F)cc2C1=O` the cytotoxicity call was “inactive”. `C[C@@H]1CN([C@H](C)CO)C(=O)c2cc(NC(=O)Nc3ccc(F)cc3)ccc2O[C@@H]1CN(C)Cc1ccc(-c2ccccc2)cc1` was tested, and the cytotoxicity call was “active”. In the case of `C[C@@H]1CCCCO[C@H](CN(C)Cc2ccc(C(F)(F)F)cc2)[C@H](C)CN([C@@H](C)CO)C(=O)c2cc(NS(=O)(=O)c3ccc(Cl)cc3)ccc2O1`, the cytotoxicity call is reported as “active”. For `CC(=O)O[C@H]1C=C[C@@H](O)C1`, the cytotoxicity call was “inactive”. `C[C@@H]1CN([C@H](C)CO)C(=O)c2cccc(NC(=O)c3nc4ccccc4s3)c2O[C@H]1CN(C)Cc1ccc(C(F)(F)F)cc1` was tested, and the cytotoxicity call was “active”. For `CCN1CCN(Cc2ccc(C(=O)Nc3ccc(C)c(Oc4ccc5c(c4)CC(=O)N5)c3)cc2C(F)(F)F)CC1`, the cytotoxicity call was “active”. `Nc1cccn2ncnc12` was tested, and the cytotoxicity call was “inactive”. With `O=C(O)CCNC(=O)c1ccccc1` [listing 2 of 2 here] the cytotoxicity call was “inactive”. For `C[C@@H]1CCCCO[C@@H](CN(C)Cc2ccc(Cl)c(Cl)c2)[C@H](C)CN([C@H](C)CO)C(=O)c2cc(NC(=O)Nc3ccc4c(c3)OCO4)ccc2O1`, the cytotoxicity call was “inactive”. With `C[C@H](CO)N1C[C@H](C)[C@H](CN(C)Cc2ccccc2)OCCCC[C@H](C)Oc2ccc(NC(=O)Nc3ccc(C(F)(F)F)cc3)cc2C1=O` the cytotoxicity call was “active”. With `C[C@@H]1CN([C@H](C)CO)C(=O)c2c(c3ccccc3n2C)-c2ccccc2CO[C@@H]1CN(C)Cc1ccc(-c2ccccc2)cc1` the cytotoxicity call was “inactive”. In the case of `Cc1noc(C)c1S(=O)(=O)Nc1ccc2c(c1)C(=O)N([C@H](C)CO)C[C@@H](C)[C@@H](CN(C)CC1CCCCC1)OCCCC[C@@H](C)O2`, the cytotoxicity call is reported as “inactive”. For `CCCCn1c(-c2ccccc2)nc(-c2ccccc2)c1CN(Cc1ccc2c(c1)OCO2)Cc1ccc2c(c1)OCO2`, the cytotoxicity call was “inactive”. With `COc1ccc(CN(C)C[C@H]2Oc3c(NS(C)(=O)=O)cccc3C(=O)N([C@H](C)CO)C[C@H]2C)cc1` the cytotoxicity call was “inactive”. For `O=C(CCCCCCC(=O)Nc1ccc([C@H]2O[C@@H](CSc3ccncc3)C[C@H](c3ccccc3)O2)cc1)NO`, the cytotoxicity call was “inactive”. For `O=C(Nc1ccc(Oc2ccc(Cl)cc2)c(Cl)c1)c1cc(I)cc(I)c1O`, the cytotoxicity call was “active”. For `CNC[C@H]1OCCCC[C@@H](C)Oc2ccc(NS(=O)(=O)c3cn(C)cn3)cc2C(=O)N([C@@H](C)CO)C[C@@H]1C`, the cytotoxicity call was “inactive”. `C=CC[C@H](CC(=O)N(CCO)Cc1ccccc1)C(=O)N[C@@H](COC(=O)[C@H](CC=C)CC(=O)OC(C)(C)C)Cc1c[nH]c2ccccc12` was tested, and the cytotoxicity call was “inactive”. For `C[C@@H]1CN([C@H](C)CO)C(=O)c2cc(NC(=O)Cc3cn(C)c4ccccc34)ccc2O[C@@H]1CN(C)Cc1ccc(Cl)c(Cl)c1`, the cytotoxicity call was “active”. With `CC(C)=CCC1=C(O)C(=O)c2ccccc2C1=O` the cytotoxicity call was “inactive”. With `COc1ccccc1C(=O)Nc1ccc2c(c1)C(=O)N(C)[C@@H]1CC[C@@H](CC(=O)NCc3ccc(Cl)c(Cl)c3)O[C@@H]1CO2` the cytotoxicity call was “inactive”. With `CCOC(=O)c1c(CN2CCN(c3ccccc3)CC2)n(-c2ccccc2)c2cc(Br)c(O)cc12` the cytotoxicity call was “active”. With `COc1ccccc1C#Cc1ccc2c(c1)O[C@@H](CN(C)Cc1cncnc1)[C@H](C)CN([C@@H](C)CO)S2(=O)=O` the cytotoxicity call was “active”. `O=C(O)CCNC(=O)c1ccccc1` [listing 1 of 2 here] was tested, and the cytotoxicity call was “inactive”. For `C[C@@H]1CCCCO[C@H](CN(C)CC2CC2)[C@H](C)CN([C@H](C)CO)C(=O)c2cc(NC(=O)Nc3ccc(C(F)(F)F)cc3)ccc2O1`, the cytotoxicity call was “active”. For `Nc1ccccc1CO`, the cytotoxicity call was “inactive”. `O=C(NCc1ccccc1)[C@@]1(CCS(=O)(=O)c2ccccc2)COC(c2ccc(OCCCO)cc2)=N1` was tested, and the cytotoxicity call was “inactive”.
